The source of these data is PubChem BioAssay (Tox21).

Assay [1] is described as follows: qHTS assay to identify small molecule antagonists of the sonic hedgehog signaling (Shh) pathway (AID 1259369; calls by dose curve; note: nearly all actives have a fitted effect of over 45% in size; note: potency is the fitted concentration of half-maximal effect). The gist of the method: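 3T3Gli1-Luc, conditioned-medium-stimulated, 24hr cpd, 37C/5% CO2; Gli1-driven firefly Luc luminescence after 30min RT with luciferase reagent. Cells plated 4hr before cpd.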
In general terms: qHTS replaces the single test concentration by a dilution series.

Assay [2] addresses Estrogen receptor beta (Homo sapiens) (UniProt Q92731). As to the kind of experiment: qHTS assay to identify small molecule agonists of the estrogen receptor beta (ER-beta) signaling pathway (AID 1259377; active = well fitted activation curve with a large enough effect in the signal ratio in the repeat runs, not every such curve was filed as active; the % refers to the signal ratio). The gist of the method: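 ER-beta-UAS-bla HEK293T (GripTite) cells carrying a UAS-driven beta-lactamase reporter, in medium with 2% charcoal-stripped FBS, were exposed to compounds for 16 hr at 37C; LiveBLAzer B/G FRET substrate was then added and fluorescence read after 2 hours at room temperature.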

For assay [3] the target is unchanged. As to the kind of experiment: qHTS assay to identify small molecule antagonists of the estrogen receptor beta (ER-beta) signaling pathway (AID 1259378; active = well fitted inhibition curve with a large enough effect in the signal ratio in the repeat runs, not every such curve was filed as active; the % refers to the signal ratio). The gist of the method: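 Antagonist mode: compounds added to beta-lactamase reporter HEK293T ER-beta-UAS cells stimulated with E2 (1nM final), 16 hr at 37C. LiveBLAzer B/G FRET substrate, 2 hours room temperature, fluorescence read-out.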

Assay [4] in a line: qHTS assay to identify small molecule agonists of the androgen receptor (AR) signaling pathway in the presence of an antagonist - cell viability counter screen (AID 1259379). Note: nearly all actives have a fitted effect of over 25% in size. Note: potency is the fitted concentration of half-maximal effect. The gist of the method:
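Cells: MDA-kb2 (MMTV-luc, AR and GR elements), 3,000/well, 5 hr settle. Added: nilutamide 3.0uM final, then compounds (15 conc.). Incubation: 16 hr, 37C, no CO2. Read-out: CellTiter-Fluor, 1 hr, fluorescence.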

Assay [5] is described as follows: qHTS assay to identify small molecule agonists of the estrogen receptor beta (ER-beta) signaling pathway - cell viability counter screen (AID 1259380). Note: nearly all actives have a fitted effect of over 30% in size. Note: potency is the fitted concentration of half-maximal effect. Put shortly:
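HEK293T ER-beta-UAS-bla; 2% CS-FBS; 6 hr pre-plate, 16 hr cpd at 37C/5% CO2; LiveBLAzer read first, then CellTiter-Glo 30 min RT, luminescence.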

Assay [6] in a line: qHTS assay to identify small molecule antagonists of the estrogen receptor beta (ER-beta) signaling pathway - cell viability counter screen (AID 1259382). Note: series mostly up to about 92 µM; nearly all actives have a fitted effect of over 55% in size. Put shortly: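 Cells: ER-beta-UAS-bla HEK293T, 2,000/well, 2% CS-FBS, 6 hr settle. Cpd + E2 (1nM final), 16 hr, 37C/5% CO2. Bla FRET substrate 2 hr RT, then CellTiter-Glo 30 min RT, luminescence.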
Assay [7] concerns the target Estrogen receptor (Homo sapiens) (UniProt P03372). As to the kind of experiment: qHTS assay to identify small molecule agonists of the estrogen receptor alpha (ER-alpha) signaling pathway in the presence of an antagonist (AID 1259383; calls by dose curve; note: nearly all actives have a fitted effect of over 15% in size; note: potency is the fitted concentration of half-maximal effect; for activation: top concentration of the series differs between compounds). Put shortly: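 VM7Luc4E2, endog. ER-alpha + 4×ERE-luc; charcoal-stripped FBS, phenol red-free, 5 d; 24hr plating; +10.0nM ICI-182,780 (final); cpds 15 conc, 22hr, 37C/5% CO2; ONE-Glo luminescence.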

Assay [8] in a line: qHTS assay to identify small molecule agonists or antagonists of the thyroid stimulating hormone receptor (TSHR) signaling pathway - wild type cell line counter screen (AID 1259384; calls by dose curve). Put shortly:
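Counter screen in untransfected Hek293: compounds (15-point titration, triplicate) plus phosphodiesterase inhibitor Ro20-1724 added after 18 h plating; 30 min RT. Intracellular cAMP via competitive d2/cryptate immunoassay, 1 h incubation.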

In assay [9] the target is Thyrotropin receptor (Homo sapiens) (UniProt P16473). As to the kind of experiment: qHTS assay to identify small molecule antagonists of the thyroid stimulating hormone receptor (TSHR) signaling pathway (AID 1259385; calls by dose curve; note: nearly all actives have a fitted effect of over 20% in size). Put shortly: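 Antagonist mode: compound-treated TSHR-expressing HEK293 cells were stimulated with 1.5 ng/mL TSH (final) in presence of Ro20-1724 for 30 min at RT. HTRF cAMP detection after 1 h; each compound tested at 15 concentrations, triplicate.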

Assay [10] in a line: qHTS assay to identify small molecule agonists of the estrogen receptor alpha (ER-alpha) signaling pathway in the presence of an antagonist - cell viability counter screen (AID 1259386).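 Note: cells exposed to compounds for 22 h at 37 °C before the viability read; nearly all actives have a fitted effect of over 30% in size.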 Note: potency is the fitted concentration of half-maximal effect. The gist of the method:
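VM7Luc4E2, stripped-serum pre-culture 5 d; 24hr plating; +ICI-182,780 10.0nM final; cpds 15 conc, 22hr, 37C/5% CO2; CellTiter-Fluor added at 21hr, fluorescence 1hr later.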

The target in assay [11] is Progesterone receptor (Homo sapiens) (UniProt P06401). As to the kind of experiment: qHTS assay to identify small molecule agonists of the progesterone receptor (PR) signaling pathway (AID 1346784; calls by dose curve; note: nearly all actives have a fitted effect of over 30% in size). Put shortly: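 PR-UAS-bla HEK 293T cells carrying a UAS-driven beta-lactamase reporter were seeded in medium with 2% charcoal-stripped FBS, preincubated 6 hr at 37C, then exposed to compounds in DMSO for 16 hr; agonism was read by LiveBLAzer B/G FRET fluorescence.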

Assay [12] shares this target. As to the kind of experiment: qHTS assay to identify small molecule antagonists of the progesterone receptor (PR) signaling pathway (AID 1346795; active = well fitted inhibition curve with a large enough effect in the signal ratio in the repeat runs, not every such curve was filed as active; the % refers to the signal ratio). The gist of the method: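 PR-UAS-bla HEK293T cells carrying a UAS-driven beta-lactamase reporter were plated in medium with 2% charcoal-stripped FBS and rested 6 hr at 37C. Compounds were added with 1 nM R5020 (final) for 16 hr, then FRET substrate loaded 2 hr at room temperature.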

Assay [13] can be described thus: qHTS assay to identify small molecule antagonists of the progesterone receptor (PR) signaling pathway - cell viability counter screen (AID 1346798). Note: series mostly up to about 92 µM; nearly all actives have a fitted effect of over 50% in size. Put shortly:
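PR-UAS-bla HEK293T cells in medium with 2% charcoal-stripped FBS were treated with compounds plus R5020 for 16 hr at 37C. Cell viability was then read by CellTiter-Glo luminescence after 30 min at room temperature in the same wells.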

Assay [14] can be described thus: qHTS assay to identify small molecule agonists of the progesterone receptor (PR) signaling pathway - cell viability counter screen (AID 1346799; calls by dose curve; note: nearly all actives have a fitted effect of over 45% in size). Put shortly:
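PR-UAS-bla HEK293T cells, 3,000 per well in medium with 2% charcoal-stripped FBS, were preincubated 6 hr at 37C, then exposed to compounds for 16 hr; viability was read as CellTiter-Glo luminescence after 30 min at room temperature.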

The nature of assay [15]: qHTS assay to identify small molecule antagonists of the TGF-beta/Smad signaling pathway - cell viability counter screen (AID 1346824). Note: nearly all actives have a fitted effect of over 50% in size. The gist of the method:
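Cytotoxicity counter-screen run in the same wells as the beta-lactamase Smad reporter read: CellTiter-Glo luminescence after 30 min at room temperature. HEK 293T SBE-bla cells had 5 hr compound exposure at 37 C with TGF-beta1 (0.25 ng/mL stock).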

Assay [16] is described as follows: qHTS assay to identify small molecule agonists of the TGF-beta/Smad signaling pathway - cell viability counter screen (AID 1346829). Note: top concentration of the series differs between compounds; nearly all actives have a fitted effect of over 45% in size. The gist of the method:
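Tox21 qHTS format: SBE-bla HEK 293T cells treated with DMSO-dissolved compounds for 5 hr; CellTiter-Glo luminescence after 30 min at room temperature.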

Assay [17] can be described thus: qHTS assay to identify small molecule agonists of the TGF-beta/Smad signaling pathway (AID 1346859; active = well fitted activation curve with a large enough effect in the signal ratio in the repeat runs, not every such curve was filed as active; the % refers to the signal ratio; note: series mostly up to about 77 µM). The gist of the method:
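HEK 293T cells stably carrying a beta-lactamase reporter driven by the Smad binding element were seeded overnight, exposed to DMSO-dissolved compounds for 5 hr at 37 C, 5% CO2, then loaded with FRET substrate for 2 hr at room temperature.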

In assay [18] the target is Thyrotropin-releasing hormone receptor (Homo sapiens) (UniProt P34981). The assay is described as follows: qHTS assay to identify small molecule antagonists of the thyrotropin-releasing hormone receptor (TRHR) signaling pathway (AID 1346877; active = well fitted inhibition curve with a large enough effect in the repeat runs, not every such curve was filed as active; note: series mostly up to about 51 µM). The gist of the method: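 Intracellular calcium fluorescence, read kinetically every second over 3 min, reports TRH-evoked signalling in HEK293 cells carrying TRHR. Test compounds were added 5 min ahead of a 1 nM TRH challenge.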

The target is the same in assay [19]. The assay is described as follows: qHTS assay to identify small molecule agonists of the thyrotropin-releasing hormone receptor (TRHR) signaling pathway (AID 1346891; calls by dose curve; note: series mostly up to about 58 µM). Put shortly: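 TRHR-expressing HEK293 cells were plated 18 h at 37 °C/5% CO2, loaded with calcium dye 2 h at 37 °C, then given compound in DMSO; fluorescence was read kinetically for 3 min at 1 s intervals.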

Where “and” joins values, the source holds several entries; their conditions need not be identical. Equal values may be shown once. Results filed as inconclusive are left out. Where a structure was tested more than once in an assay, its records may differ in their call. Calls of active or inactive are those of the source. Unless noted, calls come from the whole dose curve; as a rule, active = well fitted curve in the direction sought with a large enough effect in the repeat runs; inconclusive = weak or mixed curves; inactive = no such curve, though single readings can be large; an effect the other way counts as inactive or inconclusive.

Thyrotropin-releasing hormone receptor (Homo sapiens), sequence (P34981 whole entry, looked up): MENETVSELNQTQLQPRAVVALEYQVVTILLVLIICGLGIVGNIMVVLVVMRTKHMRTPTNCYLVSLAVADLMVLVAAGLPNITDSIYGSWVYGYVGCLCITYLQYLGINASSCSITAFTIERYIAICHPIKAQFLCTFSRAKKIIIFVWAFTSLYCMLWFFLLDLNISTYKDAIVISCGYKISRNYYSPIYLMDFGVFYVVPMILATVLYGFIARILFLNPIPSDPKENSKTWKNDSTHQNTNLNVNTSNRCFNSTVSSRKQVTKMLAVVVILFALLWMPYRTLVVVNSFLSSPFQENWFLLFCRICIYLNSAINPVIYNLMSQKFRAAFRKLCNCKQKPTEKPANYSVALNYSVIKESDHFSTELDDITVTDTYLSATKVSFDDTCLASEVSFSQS
Thyrotropin receptor (Homo sapiens), sequence (P16473 whole entry, looked up): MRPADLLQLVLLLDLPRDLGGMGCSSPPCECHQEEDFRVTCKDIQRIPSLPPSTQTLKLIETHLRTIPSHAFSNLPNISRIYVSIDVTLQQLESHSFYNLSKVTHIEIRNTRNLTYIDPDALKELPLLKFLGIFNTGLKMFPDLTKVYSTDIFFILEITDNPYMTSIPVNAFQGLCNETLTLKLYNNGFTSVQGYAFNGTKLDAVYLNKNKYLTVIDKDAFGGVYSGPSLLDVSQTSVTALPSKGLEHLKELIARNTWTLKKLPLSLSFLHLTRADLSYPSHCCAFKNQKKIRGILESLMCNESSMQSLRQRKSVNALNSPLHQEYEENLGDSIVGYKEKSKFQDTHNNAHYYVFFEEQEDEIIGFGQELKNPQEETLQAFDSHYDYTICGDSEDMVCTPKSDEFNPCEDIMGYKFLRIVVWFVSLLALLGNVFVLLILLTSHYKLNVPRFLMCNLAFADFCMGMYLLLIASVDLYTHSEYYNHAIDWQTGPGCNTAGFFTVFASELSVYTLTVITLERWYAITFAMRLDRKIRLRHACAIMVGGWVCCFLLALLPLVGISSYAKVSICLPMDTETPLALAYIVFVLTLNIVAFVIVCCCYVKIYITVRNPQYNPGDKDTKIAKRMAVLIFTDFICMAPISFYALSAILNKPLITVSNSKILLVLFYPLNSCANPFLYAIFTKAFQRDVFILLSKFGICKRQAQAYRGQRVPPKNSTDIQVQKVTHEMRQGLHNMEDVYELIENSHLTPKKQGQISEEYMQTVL
Progesterone receptor (Homo sapiens), sequence (P06401 whole entry, looked up): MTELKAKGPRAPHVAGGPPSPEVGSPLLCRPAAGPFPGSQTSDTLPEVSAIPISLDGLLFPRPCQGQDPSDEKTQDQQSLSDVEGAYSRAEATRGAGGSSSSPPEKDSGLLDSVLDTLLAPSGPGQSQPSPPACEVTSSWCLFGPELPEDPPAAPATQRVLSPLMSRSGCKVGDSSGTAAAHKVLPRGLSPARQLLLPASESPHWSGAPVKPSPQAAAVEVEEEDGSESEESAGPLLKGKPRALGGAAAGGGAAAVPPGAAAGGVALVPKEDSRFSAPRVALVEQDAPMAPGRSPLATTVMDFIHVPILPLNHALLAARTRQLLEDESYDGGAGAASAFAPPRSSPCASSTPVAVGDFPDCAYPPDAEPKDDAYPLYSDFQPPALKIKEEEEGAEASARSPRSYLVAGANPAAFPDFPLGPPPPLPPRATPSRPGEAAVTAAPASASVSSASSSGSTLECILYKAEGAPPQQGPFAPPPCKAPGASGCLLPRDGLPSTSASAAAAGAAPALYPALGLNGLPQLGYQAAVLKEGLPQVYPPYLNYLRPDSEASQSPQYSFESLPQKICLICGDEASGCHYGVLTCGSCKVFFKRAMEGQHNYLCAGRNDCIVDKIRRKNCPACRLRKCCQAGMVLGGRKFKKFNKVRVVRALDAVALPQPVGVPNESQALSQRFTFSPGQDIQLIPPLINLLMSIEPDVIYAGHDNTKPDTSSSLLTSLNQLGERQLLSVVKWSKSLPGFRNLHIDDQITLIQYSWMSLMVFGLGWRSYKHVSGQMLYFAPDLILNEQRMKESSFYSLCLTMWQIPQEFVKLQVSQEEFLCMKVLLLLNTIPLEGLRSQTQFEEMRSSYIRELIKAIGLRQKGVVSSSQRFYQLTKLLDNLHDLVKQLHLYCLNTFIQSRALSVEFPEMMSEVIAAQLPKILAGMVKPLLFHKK
Estrogen receptor (Homo sapiens), sequence (P03372 whole entry, looked up): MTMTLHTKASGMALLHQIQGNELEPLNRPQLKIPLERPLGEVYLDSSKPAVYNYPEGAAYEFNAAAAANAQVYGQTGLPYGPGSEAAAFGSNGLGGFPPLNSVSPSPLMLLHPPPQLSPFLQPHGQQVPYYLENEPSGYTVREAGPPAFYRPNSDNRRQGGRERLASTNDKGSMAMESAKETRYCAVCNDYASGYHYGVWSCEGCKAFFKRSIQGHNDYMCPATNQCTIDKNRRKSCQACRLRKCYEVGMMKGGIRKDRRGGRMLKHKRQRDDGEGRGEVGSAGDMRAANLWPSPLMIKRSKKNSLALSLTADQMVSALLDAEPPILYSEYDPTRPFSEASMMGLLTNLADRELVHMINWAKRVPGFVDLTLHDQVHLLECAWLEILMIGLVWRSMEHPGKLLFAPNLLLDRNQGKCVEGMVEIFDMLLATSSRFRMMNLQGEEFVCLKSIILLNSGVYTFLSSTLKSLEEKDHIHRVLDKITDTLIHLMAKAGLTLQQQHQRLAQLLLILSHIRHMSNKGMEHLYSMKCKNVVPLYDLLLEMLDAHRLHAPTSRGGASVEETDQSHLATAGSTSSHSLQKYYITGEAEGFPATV
Estrogen receptor beta (Homo sapiens), sequence (Q92731 whole entry, looked up): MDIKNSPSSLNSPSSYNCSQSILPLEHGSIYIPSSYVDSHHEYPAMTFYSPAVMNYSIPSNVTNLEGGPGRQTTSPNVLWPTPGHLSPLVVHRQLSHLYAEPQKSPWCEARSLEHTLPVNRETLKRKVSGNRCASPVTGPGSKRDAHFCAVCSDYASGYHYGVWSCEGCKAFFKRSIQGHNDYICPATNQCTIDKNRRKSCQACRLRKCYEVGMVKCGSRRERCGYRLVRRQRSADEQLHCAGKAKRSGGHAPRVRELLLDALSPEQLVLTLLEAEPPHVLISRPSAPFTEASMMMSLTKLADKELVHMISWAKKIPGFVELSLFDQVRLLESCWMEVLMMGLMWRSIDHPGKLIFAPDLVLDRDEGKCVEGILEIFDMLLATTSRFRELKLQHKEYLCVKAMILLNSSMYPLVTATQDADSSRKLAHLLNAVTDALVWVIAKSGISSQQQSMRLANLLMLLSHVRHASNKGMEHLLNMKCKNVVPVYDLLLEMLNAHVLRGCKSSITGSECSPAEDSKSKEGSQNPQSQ

As for `CC(C)CON=O`, the Potency entry in assay [1], in assay [2], in [3], in assay [4], in assay [5] and in assay [6] was “inactive” in each case. For the same compound, the Potency result in assay [7], in assay [8], in assay [9], in assay [10], in assay [11] and in assay [12] was “inactive” in each case. In addition, the Potency result in [13], in [14], in assay [15] and in assay [16] was “inactive” each time.

Take `Cn1c(-c2ccccc2)cc(-c2ccccc2)[n+]1C`: the Potency in [1] is 306 nM (active) and inactive; in assay [4], 24.3 µM (active) and 19.3 µM (active). The Potency entry in [2], in assay [3], in assay [5], in [6], in assay [7] and in assay [8] was “inactive” in each case. The Potency result in assay [9], in [11], in assay [12], in assay [13], in [14] and in assay [15] was “inactive” each time. Moreover, the Potency entry in assay [16], in [17] and in assay [18] was “inactive” each time. Besides, the compound was called inactive in [19].

For the compound `CN(C)P(=O)(N(C)C)N(C)C`, the Potency entry in [1], in assay [2], in assay [3], in assay [4], in assay [5] and in [6] was “inactive” each time. For the same compound, the Potency result in [7], in [8], in assay [9], in [10], in assay [11] and in [12] was “inactive” in each case. Also, the Potency entry in assay [13], in assay [14], in assay [16], in assay [17] and in assay [18] was “inactive” throughout. The compound was called inactive in assay [19].

With `CN(C)c1nc(=O)n(C2CCCCC2)c(=O)n1C`, the Potency result in assay [1], in [2], in [3], in [4], in assay [5] and in [6] was “inactive” each time. For the same compound, the Potency result in [7], in assay [8], in assay [9], in assay [10], in assay [11] and in assay [12] was “inactive” throughout. Besides, the Potency result in assay [13], in assay [14], in assay [15], in [16], in assay [17] and in assay [18] was “inactive” each time.

For `COc1ccc(O)c(C(C)(C)C)c1`, the Potency entry in [1], in [2], in [3], in assay [4], in assay [5] and in [6] was “inactive” in each case. The Potency result in [7], in assay [8], in assay [9], in [10], in assay [12] and in assay [13] was “inactive” throughout. The Potency result in [14], in [16] and in [17] was “inactive” throughout.

Turning to `CC(C)=CC1C(C(=O)OCc2cccc(Oc3ccccc3)c2)C1(C)C` (stereo not given), the Potency result in assay [1], in [2], in assay [3], in [4], in [5] and in assay [6] was “inactive” each time. Moreover, the Potency entry in assay [7], in assay [8], in assay [9], in assay [10], in assay [11] and in [12] was “inactive” in each case. Also, the Potency entry in assay [13], in [14], in assay [16], in [17] and in assay [18] was “inactive” throughout. The outcome in assay [19] was inactive.

Turning to `Cc1cccc(N=Nc2ccc(N(C)C)cc2)c1`, the Potency entry in assay [1], in assay [2], in assay [3], in assay [6], in assay [8] and in assay [9] was “inactive” throughout. In addition, the Potency entry in assay [11], in assay [13], in assay [14], in assay [15], in assay [16] and in [17] was “inactive” in each case. Besides, the Potency entry in assay [18] was “inactive”. Also, the Potency in [4] was 39.2 µM (active) and 30.6 µM (active); in assay [5], 31.2 µM (active); in assay [7], 247 nM (active) and 273 nM (active); in assay [10], 24.8 µM (active) and 24.3 µM (active).
